Several values for one entry are separate records, joined by “and”; a condition that tells them apart may be missing. Equal entries are not always repeated. Records with an inconclusive call do not appear. Activity calls are given as the source filed them. The calls were made as follows, unless noted: active = hit-call score of the fitted dose curve at least 0.9, where 1 is the maximum; inactive = score below 0.9.
Assays:
[1] = read-out: Intercellular Adhesion Molecule 1 (ICAM1), ICAM1 (gene 3383); experiment: BSK_3C_ICAM1: BioMAP Diversity Plus: 3C Assay for Intercellular Adhesion Molecule 1 (ICAM1) Biomarker Activity (AID 2283003); conditions: primary human endothelial cells (HUVEC); actives raise or lower the signal
Outline: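 Using DMSO as baseline, bidirectional curve fitting was applied to ICAM-1 ELISA signals from HUVEC in the 3C system, measured 24 h after compound addition.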

[2] = BSK_3C_Proliferation: Cell Proliferation Assessment in the BioMAP Diversity Plus: 3C Assay (AID 2283006); conditions: primary human endothelial cells (HUVEC)
Outline: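 Measured here: sulforhodamine B (0.1%) staining of TCA-fixed sub-confluent umbilical vein endothelial cultures 48 h post-dosing, absorbance 560 nm. DMSO served as negative control and baseline; both signal gain and loss were modelled.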

[3] = biological target: Nuclear receptor subfamily 1 group I member 2 (Homo sapiens) (UniProt O75469); experiment: ATG_PXR_TRANS: Attagene TRANS-FACTORIAL HepG2 Assay for human Pregnane X Receptor (PXR) (AID 2283008; active = hit-call score of the fitted dose curve at least 0.9, where 1 is the maximum)
Nuclear receptor subfamily 1 group I member 2 (Homo sapiens), sequence (O75469 whole entry, looked up, the tested form may be a part): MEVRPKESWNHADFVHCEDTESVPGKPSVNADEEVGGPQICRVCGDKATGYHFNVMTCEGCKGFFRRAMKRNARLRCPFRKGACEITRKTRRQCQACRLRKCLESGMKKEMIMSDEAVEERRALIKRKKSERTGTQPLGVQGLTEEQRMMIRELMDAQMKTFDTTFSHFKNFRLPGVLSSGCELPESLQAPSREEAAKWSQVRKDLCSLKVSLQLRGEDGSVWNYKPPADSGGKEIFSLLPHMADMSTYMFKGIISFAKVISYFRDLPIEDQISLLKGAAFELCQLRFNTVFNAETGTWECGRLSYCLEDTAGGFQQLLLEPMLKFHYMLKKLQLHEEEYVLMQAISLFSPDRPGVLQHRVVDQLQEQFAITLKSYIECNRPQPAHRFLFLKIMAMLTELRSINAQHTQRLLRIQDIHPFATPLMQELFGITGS
Outline: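 Multiplexed TRANS reporter panel in HepG2; this component tracks PXR-Gal4-driven reporter mRNA after 24 h dosing, measured by RT-PCR with capillary electrophoresis fluorescence, fitted against DMSO.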

[4] = biological target: human RAR-related Orphan Receptor beta (RORb), RORB (gene 6096) (UniProt Q92753); experiment: ATG_RORb_TRANS: Attagene TRANS-FACTORIAL HepG2 Assay for human RAR-related Orphan Receptor beta (RORb) (AID 2283010; active = hit-call score of the fitted dose curve at least 0.9, where 1 is the maximum)
human RAR-related Orphan Receptor beta (RORb), RORB (gene 6096), sequence (Q92753 whole entry, looked up, the tested form may be a part): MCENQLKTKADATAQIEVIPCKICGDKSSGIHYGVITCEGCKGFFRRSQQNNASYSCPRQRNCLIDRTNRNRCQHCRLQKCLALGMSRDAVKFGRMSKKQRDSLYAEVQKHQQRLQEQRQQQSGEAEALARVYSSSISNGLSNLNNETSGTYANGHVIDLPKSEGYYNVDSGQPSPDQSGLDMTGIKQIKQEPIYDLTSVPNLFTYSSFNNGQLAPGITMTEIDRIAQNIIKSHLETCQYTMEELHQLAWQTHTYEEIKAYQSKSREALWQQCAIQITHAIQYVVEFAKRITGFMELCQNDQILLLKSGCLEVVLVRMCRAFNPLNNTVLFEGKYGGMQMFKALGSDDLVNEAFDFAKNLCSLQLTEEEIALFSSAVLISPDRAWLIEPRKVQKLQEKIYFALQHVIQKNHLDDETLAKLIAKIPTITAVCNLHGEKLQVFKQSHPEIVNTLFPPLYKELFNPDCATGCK
Outline: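 Multiplexed transcription-factor reporter assay: HepG2 cells transiently carrying NR-Gal4/GAL4-UAS constructs, 24 h treatment, mRNA quantified by RT-PCR plus capillary electrophoresis fluorescence; activity scored as induction over DMSO.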

[5] = biological target: human Thyroid Receptor alpha (THRa1), THRA (gene 7067) (UniProt P10827); experiment: ATG_THRa1_TRANS: Attagene TRANS-FACTORIAL HepG2 Assay for human Thyroid Receptor alpha (THRa1) (AID 2283014; active = hit-call score of the fitted dose curve at least 0.9, where 1 is the maximum)
human Thyroid Receptor alpha (THRa1), THRA (gene 7067), sequence (P10827 whole entry, looked up, the tested form may be a part): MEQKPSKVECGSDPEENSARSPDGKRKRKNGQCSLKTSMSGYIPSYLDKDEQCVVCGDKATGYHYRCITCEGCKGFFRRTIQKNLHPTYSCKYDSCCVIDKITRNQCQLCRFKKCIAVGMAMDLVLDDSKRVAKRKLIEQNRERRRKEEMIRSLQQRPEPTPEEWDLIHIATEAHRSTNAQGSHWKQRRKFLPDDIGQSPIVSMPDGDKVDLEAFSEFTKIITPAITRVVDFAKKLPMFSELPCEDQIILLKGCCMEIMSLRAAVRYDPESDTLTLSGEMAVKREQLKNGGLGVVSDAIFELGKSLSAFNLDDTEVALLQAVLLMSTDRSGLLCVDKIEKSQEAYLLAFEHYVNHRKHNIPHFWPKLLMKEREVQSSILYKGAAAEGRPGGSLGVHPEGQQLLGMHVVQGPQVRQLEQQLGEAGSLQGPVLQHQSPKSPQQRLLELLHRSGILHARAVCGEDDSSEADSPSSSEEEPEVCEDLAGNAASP
Outline: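 Reporter transcript induction, read by capillary electrophoresis of 6-FAM-labelled RT-PCR products, reflects activity of a transfected THRa1-Gal4 fusion in HepG2 liver cells. Cells were dosed for 24 h; activity was fitted in the positive direction against DMSO.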

[6] = read-out: Interleukin-1 alpha (IL1a), IL1A (gene 3552); experiment: BSK_BE3C_IL1a: BioMAP Diversity Plus: BE3C Assay for Interleukin-1 alpha (IL1a) Biomarker Activity (AID 2283016); conditions: primary human bronchial epithelial cells; actives raise or lower the signal
Outline: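 Measured in human lung primary bronchial epithelial cells: IL-1a by ELISA at 24 h after dosing, with bidirectional fitting against DMSO.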

[7] = read-out: Monocyte Chemoattractant Protein-1 (MCP1), CCL2 (gene 6347); experiment: BSK_3C_MCP1: BioMAP Diversity Plus: 3C Assay for Monocyte Chemoattractant Protein-1 (MCP1) Biomarker Activity (AID 2283017); conditions: primary human endothelial cells (HUVEC); actives raise or lower the signal
Outline: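 ELISA read-out of MCP-1 from human umbilical vein endothelial cell cultures harvested 24 h post-dosing. Gain or loss of signal was fitted relative to DMSO.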

[8] = read-out: Monocyte Chemoattractant Protein-1 (MCP1), CCL2 (gene 6347); experiment: BSK_4H_MCP1: BioMAP Diversity Plus: 4H Assay for Monocyte Chemoattractant Protein-1 (MCP1) Biomarker Activity (AID 2283018); conditions: primary human endothelial cells (HUVEC); actives raise or lower the signal
Outline: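 Primary human umbilical vein endothelium is exposed to chemical for 24 h before MCP-1 is assayed by ELISA. Concentration-response fitted bidirectionally relative to DMSO.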

[9] = read-out: Human Leukocyte Antigen - DR isotype (HLADR), HLA-DRA (gene 3122); experiment: BSK_3C_HLADR: BioMAP Diversity Plus: 3C Assay for Human Leukocyte Antigen - DR isotype (HLADR) Biomarker Activity (AID 2283019); conditions: primary human endothelial cells (HUVEC); actives raise or lower the signal;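 also: ELISA of cell-surface HLA-DR on HUVEC 24 h after dosing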
Outline: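 ELISA readout of surface HLA-DR on human umbilical vein endothelium, taken 24 h after chemical treatment. Gain- and loss-of-signal were both fitted relative to DMSO.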

[10] = read-out: Interleukin-8 (IL8), CXCL8 (gene 3576); experiment: BSK_3C_IL8: BioMAP Diversity Plus: 3C Assay for Interleukin-8 (IL8) Biomarker Activity (AID 2283020); conditions: primary human endothelial cells (HUVEC); actives raise or lower the signal
Outline: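 Using DMSO-treated wells as the baseline, bidirectional curve fitting was applied to ELISA-measured IL-8 from human umbilical vein endothelial cultures sampled 24 h after compound addition.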

[11] = read-out: Monokine induced gamma interferon (MIG), CXCL9 (gene 4283); experiment: BSK_3C_MIG: BioMAP Diversity Plus: 3C Assay for Monokine induced gamma interferon (MIG) Biomarker Activity (AID 2283021); conditions: primary human endothelial cells (HUVEC); actives raise or lower the signal
Outline: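 ELISA-measured MIG in dosed HUVEC 3C cultures at 24 h, analysed by bidirectional fitting with DMSO defining baseline activity.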

[12] = biological target: human Retinoic Acid Receptor gamma (RARg), RARG (gene 5916) (UniProt P13631); experiment: ATG_RARg_TRANS: Attagene TRANS-FACTORIAL HepG2 Assay for human Retinoic Acid Receptor gamma (RARg) (AID 2283009; active = hit-call score of the fitted dose curve at least 0.9, where 1 is the maximum)
human Retinoic Acid Receptor gamma (RARg), RARG (gene 5916), sequence (P13631 whole entry, looked up, the tested form may be a part): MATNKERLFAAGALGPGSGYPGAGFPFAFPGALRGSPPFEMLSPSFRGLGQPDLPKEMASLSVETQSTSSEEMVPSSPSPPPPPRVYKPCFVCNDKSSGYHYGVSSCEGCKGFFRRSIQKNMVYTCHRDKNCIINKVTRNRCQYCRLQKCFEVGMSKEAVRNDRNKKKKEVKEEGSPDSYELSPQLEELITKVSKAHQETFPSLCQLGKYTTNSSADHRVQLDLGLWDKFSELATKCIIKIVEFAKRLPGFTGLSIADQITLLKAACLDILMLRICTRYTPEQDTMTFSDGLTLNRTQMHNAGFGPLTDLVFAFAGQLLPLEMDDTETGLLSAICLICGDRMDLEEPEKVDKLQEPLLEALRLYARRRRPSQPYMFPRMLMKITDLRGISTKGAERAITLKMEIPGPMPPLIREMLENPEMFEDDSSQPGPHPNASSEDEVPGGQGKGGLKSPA
Outline: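 Gain-of-signal relative to DMSO is reported from fluorescent capillary electrophoresis of RT-PCR reporter products. These came from HepG2 cells expressing transfected RARg-GAL4 chimeras with UAS reporters, harvested 24 h after dosing.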

[13] = biological target: human RAR-related Orphan Receptor gamma (RORg), RORC (gene 6097) (UniProt P51449); experiment: ATG_RORg_TRANS: Attagene TRANS-FACTORIAL HepG2 Assay for human RAR-related Orphan Receptor gamma (RORg) (AID 2283011; active = hit-call score of the fitted dose curve at least 0.9, where 1 is the maximum)
human RAR-related Orphan Receptor gamma (RORg), RORC (gene 6097), sequence (P51449 whole entry, looked up, the tested form may be a part): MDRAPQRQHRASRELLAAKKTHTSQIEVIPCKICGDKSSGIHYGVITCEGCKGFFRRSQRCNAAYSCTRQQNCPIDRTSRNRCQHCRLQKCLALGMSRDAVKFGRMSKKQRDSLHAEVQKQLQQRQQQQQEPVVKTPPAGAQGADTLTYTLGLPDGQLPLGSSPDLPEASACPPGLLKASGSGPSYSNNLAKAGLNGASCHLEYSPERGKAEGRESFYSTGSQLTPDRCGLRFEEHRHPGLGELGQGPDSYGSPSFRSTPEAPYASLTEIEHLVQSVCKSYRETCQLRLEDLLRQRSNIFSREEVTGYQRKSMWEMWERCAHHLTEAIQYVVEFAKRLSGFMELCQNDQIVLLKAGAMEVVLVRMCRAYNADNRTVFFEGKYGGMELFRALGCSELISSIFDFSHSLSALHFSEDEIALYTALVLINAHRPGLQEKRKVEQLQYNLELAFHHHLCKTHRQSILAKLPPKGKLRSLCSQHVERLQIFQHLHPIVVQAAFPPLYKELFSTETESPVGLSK
Outline: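 First, HepG2 liver cells were transfected with GAL4-UAS-driven reporter constructs and the RORg-Gal4 fusion. Next, they were treated with chemical for 24 h. Finally, reporter mRNA was quantified by RT-PCR and capillary electrophoresis, with upward activity fitted against DMSO.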

[14] = biological target: human Retinoic Acid Receptor beta (RARb), RARB (gene 5915) (UniProt P10826); experiment: ATG_RARb_TRANS: Attagene TRANS-FACTORIAL HepG2 Assay for human Retinoic Acid Receptor beta (AID 2283004; active = hit-call score of the fitted dose curve at least 0.9, where 1 is the maximum)
Outline: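 Transient transfection of HepG2 with multiple reporter units → chemical dosing, 24 h → total RNA isolation → RT with oligo(dT) → reporter-specific PCR, 6-FAM primer extension, HpaI digest → capillary electrophoresis. Positive direction vs DMSO control.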

[15] = biological target: Retinoic acid receptor alpha (Homo sapiens) (UniProt P10276); experiment: ATG_RARa_TRANS: Attagene TRANS-FACTORIAL HepG2 Assay for human Retinoic Acid Receptor alpha (RARa) (AID 2283005; active = hit-call score of the fitted dose curve at least 0.9, where 1 is the maximum)
Retinoic acid receptor alpha (Homo sapiens), sequence (P10276 whole entry, looked up, the tested form may be a part): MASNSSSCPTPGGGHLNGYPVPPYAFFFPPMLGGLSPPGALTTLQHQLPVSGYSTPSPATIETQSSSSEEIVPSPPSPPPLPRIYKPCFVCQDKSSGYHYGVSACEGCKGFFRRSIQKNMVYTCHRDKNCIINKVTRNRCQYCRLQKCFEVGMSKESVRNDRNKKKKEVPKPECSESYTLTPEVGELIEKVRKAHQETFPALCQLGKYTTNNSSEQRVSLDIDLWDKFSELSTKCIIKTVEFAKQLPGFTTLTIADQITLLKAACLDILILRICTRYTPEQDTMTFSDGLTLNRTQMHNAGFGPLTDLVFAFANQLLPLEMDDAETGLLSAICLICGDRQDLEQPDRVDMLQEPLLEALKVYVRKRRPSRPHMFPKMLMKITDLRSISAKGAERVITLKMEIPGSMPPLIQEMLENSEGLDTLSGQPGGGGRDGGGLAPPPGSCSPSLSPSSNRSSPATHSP
Outline: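 Reporter transcripts, measured by RT-PCR with fluorescent labeling and capillary electrophoresis after 24 h dosing, reflect activity of an exogenous human RARa–GAL4 fusion in transiently transfected HepG2. Fitted for increase relative to DMSO.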

[16] = biological target: Peroxisome proliferator-activated receptor gamma (Homo sapiens) (UniProt P37231); experiment: ATG_PPARg_TRANS: Attagene TRANS-FACTORIAL HepG2 Assay for human Peroxisome Proliferator-activated Receptor-gamma (PPARg) (AID 2283007; active = hit-call score of the fitted dose curve at least 0.9, where 1 is the maximum)
Peroxisome proliferator-activated receptor gamma (Homo sapiens), sequence (P37231 whole entry, looked up, the tested form may be a part): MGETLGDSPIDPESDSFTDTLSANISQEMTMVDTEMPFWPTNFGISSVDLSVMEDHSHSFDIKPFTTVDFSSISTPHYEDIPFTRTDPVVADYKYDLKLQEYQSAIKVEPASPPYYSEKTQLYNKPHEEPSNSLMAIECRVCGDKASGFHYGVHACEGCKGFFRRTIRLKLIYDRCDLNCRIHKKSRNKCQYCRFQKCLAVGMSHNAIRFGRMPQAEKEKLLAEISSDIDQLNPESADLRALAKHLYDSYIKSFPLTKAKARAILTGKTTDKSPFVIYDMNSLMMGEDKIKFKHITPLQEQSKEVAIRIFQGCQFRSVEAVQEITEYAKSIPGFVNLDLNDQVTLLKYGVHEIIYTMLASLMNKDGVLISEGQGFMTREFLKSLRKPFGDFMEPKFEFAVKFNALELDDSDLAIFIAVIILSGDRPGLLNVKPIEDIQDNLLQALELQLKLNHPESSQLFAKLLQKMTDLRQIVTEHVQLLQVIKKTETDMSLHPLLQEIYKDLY
Outline: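 Gain-of-signal endpoint relative to DMSO, derived from reporter mRNA levels quantified by RT-PCR and capillary electrophoresis. Cells were HepG2 transiently expressing a chimeric NR-Gal4 construct with GAL4-UAS reporters, exposed to chemicals for 24 h.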

[17] = biological target: Retinoic acid receptor RXR-alpha (Homo sapiens) (UniProt P19793); experiment: ATG_RXRa_TRANS: Attagene TRANS-FACTORIAL HepG2 Assay for human Retinoid X Receptor alpha (RXRa) (AID 2283012; active = hit-call score of the fitted dose curve at least 0.9, where 1 is the maximum)
Retinoic acid receptor RXR-alpha (Homo sapiens), sequence (P19793 whole entry, looked up, the tested form may be a part): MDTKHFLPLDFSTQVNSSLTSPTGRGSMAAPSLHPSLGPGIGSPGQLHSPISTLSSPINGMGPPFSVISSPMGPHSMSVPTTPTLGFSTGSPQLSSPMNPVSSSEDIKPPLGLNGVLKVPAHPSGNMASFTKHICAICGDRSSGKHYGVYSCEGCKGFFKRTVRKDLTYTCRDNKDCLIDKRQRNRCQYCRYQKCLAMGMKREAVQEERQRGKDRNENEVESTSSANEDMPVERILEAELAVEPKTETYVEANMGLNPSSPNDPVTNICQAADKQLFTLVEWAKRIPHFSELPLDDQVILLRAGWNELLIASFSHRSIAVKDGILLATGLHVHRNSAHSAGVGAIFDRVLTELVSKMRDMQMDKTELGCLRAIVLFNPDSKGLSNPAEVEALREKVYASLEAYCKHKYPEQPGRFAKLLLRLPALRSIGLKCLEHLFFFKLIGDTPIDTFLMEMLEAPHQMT
Outline: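 Chimeric NR-GAL4 trans-activation in HepG2, 24 h treatment; reporter transcripts quantified by fluorescence on capillary electrophoresis, analysed for upward change from DMSO.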

[18] = biological target: human Retinoid X Receptor beta (RXRb), RXRB (gene 6257) (UniProt P28702); experiment: ATG_RXRb_TRANS: Attagene TRANS-FACTORIAL HepG2 Assay for human Retinoid X Receptor beta (RXRb) (AID 2283013; active = hit-call score of the fitted dose curve at least 0.9, where 1 is the maximum)
human Retinoid X Receptor beta (RXRb), RXRB (gene 6257), sequence (P28702 whole entry, looked up, the tested form may be a part): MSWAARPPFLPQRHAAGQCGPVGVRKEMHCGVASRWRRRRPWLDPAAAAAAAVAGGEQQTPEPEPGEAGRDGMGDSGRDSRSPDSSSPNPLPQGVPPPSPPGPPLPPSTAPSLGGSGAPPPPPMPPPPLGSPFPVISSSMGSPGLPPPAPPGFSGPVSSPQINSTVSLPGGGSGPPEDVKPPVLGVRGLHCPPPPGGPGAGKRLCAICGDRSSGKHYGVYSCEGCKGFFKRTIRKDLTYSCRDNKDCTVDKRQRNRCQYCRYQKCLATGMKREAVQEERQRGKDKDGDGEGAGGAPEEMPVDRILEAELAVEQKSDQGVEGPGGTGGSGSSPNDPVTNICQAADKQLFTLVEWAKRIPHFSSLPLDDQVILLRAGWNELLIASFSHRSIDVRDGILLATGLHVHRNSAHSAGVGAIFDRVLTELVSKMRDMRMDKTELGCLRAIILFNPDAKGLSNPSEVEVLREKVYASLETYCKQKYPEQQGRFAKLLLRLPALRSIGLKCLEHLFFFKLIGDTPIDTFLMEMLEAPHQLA
Outline: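 After a 24 h incubation with test chemical, transfected HepG2 cells carrying NR-Gal4 fusions and GAL4-UAS reporter transcription units yield RNA whose reporter cDNA is FAM-labelled, HpaI-cut and sized by capillary electrophoresis; increases over DMSO are scored.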

[19] = read-out: E-selectin (Homo sapiens) (UniProt P16581); experiment: BSK_3C_Eselectin: BioMAP Diversity Plus: 3C Assay for Eselectin Biomarker Activity (AID 2283015); conditions: primary human endothelial cells (HUVEC); actives raise or lower the signal;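 also: cell surface E-selectin protein quantified by ELISA 24 h after dosing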
Outline: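 ELISA read-out of E-selectin on endothelial monolayers after 24 h chemical treatment. Human umbilical vein primary cells served as the system, with DMSO defining baseline activity for bidirectional fitting.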

[20] = biological target: human Vitamin D Receptor (VDR), VDR (gene 7421) (UniProt P11473); experiment: ATG_VDR_TRANS: Attagene TRANS-FACTORIAL HepG2 Assay for human Vitamin D Receptor (VDR) (AID 2283022; active = hit-call score of the fitted dose curve at least 0.9, where 1 is the maximum)
Outline: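 Steps: transfect HepG2 with GAL4-UAS-driven reporter constructs; dose compounds 24 h; isolate RNA, reverse-transcribe, PCR-amplify with 6-FAM-labelled primer extension and HpaI digestion; quantify fragments by capillary electrophoresis relative to DMSO.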

Measured: AC50

E-selectin (Homo sapiens), sequence (P16581 whole entry, looked up): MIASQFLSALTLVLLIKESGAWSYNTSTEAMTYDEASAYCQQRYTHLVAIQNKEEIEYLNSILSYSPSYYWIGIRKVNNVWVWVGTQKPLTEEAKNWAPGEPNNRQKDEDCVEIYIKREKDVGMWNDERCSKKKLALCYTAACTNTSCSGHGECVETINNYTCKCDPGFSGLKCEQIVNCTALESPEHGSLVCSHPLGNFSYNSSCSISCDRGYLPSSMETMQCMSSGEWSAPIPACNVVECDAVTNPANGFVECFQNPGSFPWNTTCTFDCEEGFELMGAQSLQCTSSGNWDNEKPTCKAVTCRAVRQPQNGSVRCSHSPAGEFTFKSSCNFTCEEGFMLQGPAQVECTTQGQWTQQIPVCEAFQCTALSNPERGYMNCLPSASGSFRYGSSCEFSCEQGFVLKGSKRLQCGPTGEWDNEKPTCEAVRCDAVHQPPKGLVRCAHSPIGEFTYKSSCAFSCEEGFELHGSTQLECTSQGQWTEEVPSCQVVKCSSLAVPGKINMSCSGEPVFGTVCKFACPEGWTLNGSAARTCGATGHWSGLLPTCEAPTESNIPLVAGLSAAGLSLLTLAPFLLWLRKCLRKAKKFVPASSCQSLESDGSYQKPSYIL

N#Cc1cccnc1
inactive: [1] | [2] | [3] | [4] | [5] | [6] | [7] | [8] | [9] | [10] | [11]

OCCCCO
inactive: [1] | [2] | [12] | [4] | [13] | [6] | [7] | [8] | [9] | [10] | [11]

Cc1cc(-c2cc(C)c(N)c(C)c2)cc(C)c1N
inactive: [14] | [15] | [12] | [4] | [13] | [17] | [5]
active: [16] 36.3 µM | [3] 27 µM | [18] 25.4 µM

O=C(O)COc1cc(Cl)c(Cl)cc1Cl
active: [16] 32.6 µM
not listed: [4] | [11] | [12] | [13] | [14] | [15] | [17] | [20]
inactive: all other assays above

Cc1cc(Cl)ccc1OC(C)C(=O)O (configuration not stated)
active: [16] 71.4 µM
not listed: [3] | [14] | [15] | [17] | [18] | [20]
inactive: all other assays above

CC1(C)[C@H](C(=O)O[C@H](C#N)c2cccc(Oc3ccccc3)c2)[C@@H]1/C=C(\Cl)C(F)(F)F
active: [3] 152 nM and 288 nM | [8] 1.11 µM and 4.07 µM
not listed: [4] | [11] | [12] | [14] | [15] | [16]
inactive: all other assays above

O=[N+]([O-])c1c2ccccc2cc2ccccc12
inactive: [14] | [15] | [4] | [17] | [20]
active: [16] 1.27 µM | [3] 4.7 µM | [18] 5.12 µM

CN(C)C(=S)S
active: [18] 27 µM | [6] 29.6 µM
inactive: [1] | [2] | [3] | [17] | [5] | [19] | [7] | [8] | [9] | [10]

From PubChem BioAssay (EPA / NIEHS)
